According to the supplement of paper PMC6555819:

These sequences were tested on VDR:RXRa (NR concentration 270 nM, RXRa partner concentration 90 nM) (assay: PBM binding z-score (relative to random genomic background probes); higher = stronger binding; sequences stand for … in GC…GCGATTGACAGCGTAGAATGAAGG).
Protocol: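 Protein-binding microarray (Agilent 4x180K custom design, double-stranded 60-nt probes: 5' GC cap, 34-nt variable region, 24-nt constant primer region; full probe sequence given). Purified or IVT nuclear receptor:RXRα heterodimers (3:1 NR:RXRα, mostly 270:90 nM) or homodimers were incubated for 1 h in PBS with 2% milk and no ligand, then detected with Alexa488 antibodies. Fluorescence from o1-orientation probes (~5 replicates averaged) was converted to z-scores against 500 random hg19 background probes. Variable regions are seed direct-repeat (DR0–DR5) sites, all their single-nucleotide variants and half-site ablations.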

| Sequence | PBM binding z-score |
| --- | --- |
| TTACCAAGGTGCGCTGAGGTCGTTGATCCAACTC | 4.07 |
| CGAACTAGGTCAGACCAGGACAGTGAAGGATGAT | 1.03 |
| CCGACTGGGGCAGAAAGGTTACCATTCCATCCGG | 0.567 |
| CTTCAAAGTTCAACTAAGGTAACGTAAAGCACGC | 4.63 |
| CCAGATAGGTGAGAAGGTAACTCAGCCTCGATTA | 0.254 |
| CGTCCAAGGTCAAAGAGGTCAGTGAATGCCGAGT | 7.77 |
| CAAACTAGGTCACAGAGGTCATAGTCCGTGCGTA | 8.31 |
| TAGCCTGGGTCATTGGGCCAGTATAGTACGCATC | 1.97 |
| AATACAGTGTCACTAGGCCAGAGTAGGTACGAAT | -0.0369 |
| GCTAGTTGGTCAGTAAACGGTCACACACCGGTCG | -0.0437 |
| CTACCAATGTGAACAAGGTCGTTGATTACTATTC | 3.77 |
| CGAACTAGGGCATGAGTTGATAGCAAATGCCGAT | 0.0428 |
| ACCGAAAGGTCGAGGTGAGTATAGAGAAAGGGAA | 2.82 |
| ACTATGAGTTGACTTAGGGCAACCGATACGACGC | 1.16 |
| ATCTCAAGGTAAAAGTTCAGTGAATCCCGAGGAT | 1.6 |
| TCTATTAGTTGAAGCGCAACCGACGAGTCCGTTT | 0.736 |
| GCATATAGGTAATACAATGTGAAAGTCCGATTGT | -0.0597 |
| TCTCGGAGGACACGAGGGTCAGAGCTTTCCAGAG | 1.7 |
| CCGAGTAGGTTATGGGGCACTCAGGCAACGGTGA | -0.0808 |
| TCTGCTAGGTCAACGATGTTCAGCTAATCTGCTA | 1.67 |

| Sequence | PBM binding z-score |
| --- | --- |
| GCGACTGGGGCATCAGCAGGTTACCAGAACTTAA | -0.205 |
| TCTATTAGTTTAAGGGCAACCGACGAGTCCGTTT | 1.61 |
| TCATATAGGTAATACAAGTGAAAGTCGGCATCTA | 1.24 |
| GCAGATAGGTAATACAAGGTGAAAGTCCGATTGT | 0.13 |
| TCTTGTAGATCAAACGTTAAGAAAGCCGAAGCCT | 0.359 |
| GCTCGGAGGACAAGGGCAGAGCTTTGTCCGTAGA | -0.692 |
| TCTTGTAGATCCATAGAGGTTAAGAAAGTGCGCT | 1.69 |
| CCAGACAGGTGAGAAGCTAACTCAGCCTCGATTA | -0.228 |
| ATCGAAAGGACGTGAGGTGAGTATACAGAAAGGC | -0.301 |
| AGAATGAGGATATTAAGATCAGGGAATTGCGGTC | -0.178 |
| CGTCCAAGGTCAGAGAGGTCAGTGAATGCCGAGT | 7.26 |
| CCTATTAGTTGACCATAAGGGCAACTGAAGCTCG | 1.08 |
| CGAACGAGGGCATGAGTTGATAGCGAATGCCGAT | 1.21 |
| CCAGACAGGTGTGAAGGTAACTCAGCCTCGATTA | -0.322 |
| TCGATTAGGTTAGTCGGGGCATTCAGCCAACATA | 2.14 |
| ACTAGTTGGTCGGCTGAGGTCACACACAATTCGG | 3.94 |
| CGTCCAAGGTCAATGCTAGGTGAGTGAAAGCATT | 3.69 |
| ATATGTAAGTTAGCTGGGGTCATTCAGACTAGGC | 5.25 |
| CGTCCAAGGTCAATGCTAGGTCAGTCAAAGCATT | 5.1 |
| CCTGCTAGGTCAATGGTAAGCTAAAGCAGCTCGC | 0.595 |
